# Test results as given in PubChem BioAssay (NCI).
# “And” between values parts separate entries of the source, which are not always exact repeats. Equal values may be shown once. This is part of a sample that, as a whole, favours compounds with a hit. Of some 83,000 tested, about 20% had one in any assay.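 Negative percent growth values reflect cell death: -40 means 40% of the cells present at the start died, and -100 means all died.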 The source made the active and inactive calls. The calls were made as follows: active = growth percent below 10; inactive = the rest.
# Tests used:
# Experiment in all cases: NCI-60 one-dose screen, 48 h (100 = growth as untreated, 0 = no growth, -100 = all killed)
# Conditions in all cases: 10 µM unless noted
# [1] = test system: HCT-15 colon
# [2] = test system: HT29 colon
# [3] = test system: SNB-75 CNS
# [4] = test system: SNB-19 CNS
# [5] = test system: PC-3 prostate
# [6] = test system: SK-MEL-5 melanoma
# [7] = test system: UACC-62 melanoma
# [8] = test system: LOX IMVI melanoma
# [9] = test system: SK-MEL-28 melanoma
# [10] = test system: SK-MEL-2 melanoma
# [11] = test system: EKVX NSCLC
# [12] = test system: UO-31 renal
# [13] = test system: TK-10 renal
# [14] = test system: ACHN renal
# [15] = test system: CAKI-1 renal
# [16] = test system: A498 renal
# [17] = test system: CCRF-CEM leukemia
# [18] = test system: MOLT-4 leukemia
# [19] = test system: U251 CNS
# [20] = test system: SN12C renal
Structure (SMILES),growth [1],growth [2],growth [3],growth [4],growth [5],growth [6],growth [7],growth [8],growth [9],growth [10],growth [11],growth [12],growth [13],growth [14],growth [15],growth [16],growth [17],growth [18],growth [19],growth [20]
NC(=S)N/N=C(\c1ccc(Br)cc1)C1CC1,81.8% (inactive) and 82.9% (inactive),68.4% (inactive),87.1% (inactive) and 76.7% (inactive),108% (inactive),84.1% (inactive) and 61.5% (inactive),100% (inactive) and 95.9% (inactive),98.4% (inactive),86.2% (inactive),102% (inactive) and 103% (inactive),92.8% (inactive),58% (inactive) and 68.4% (inactive),61.4% (inactive) and 56.8% (inactive),119% (inactive),95.7% (inactive) and 93% (inactive),83.7% (inactive) and 81.4% (inactive),99.5% (inactive),52.5% (inactive) and 55.6% (inactive),38% (inactive) and 45.2% (inactive),–,–
ClC/C=C/CSc1ncnc2nc[nH]c12,104% (inactive) and 99.7% (inactive),98.4% (inactive) and 95.2% (inactive),–,98.6% (inactive) and 102% (inactive),100% (inactive) and 98.1% (inactive),100% (inactive) and 112% (inactive),99.9% (inactive) and 103% (inactive),98.7% (inactive) and 97.3% (inactive),111% (inactive) and 101% (inactive),5.9% (active) and 112% (inactive),105% (inactive) and 104% (inactive),85.9% (inactive) and 87.1% (inactive),108% (inactive),103% (inactive) and 99.2% (inactive),106% (inactive) and 111% (inactive),91.4% (inactive) and 117% (inactive),90.7% (inactive),93.7% (inactive) and 85.3% (inactive),96.7% (inactive) and 102% (inactive),105% (inactive) and 100% (inactive)
N#CC(C#N)=C/C=C/c1cccc([N+](=O)[O-])c1,-6.94% (active) and -31.6% (active),-19.6% (active) and -39.5% (active),–,51.3% (inactive) and 41.4% (inactive),14.5% (inactive) and 0.0705% (active),8.16% (active) and -10.6% (active),-51.7% (active) and -61.6% (active),-29.1% (active) and -78.9% (active),5.56% (active) and -41.8% (active),20.6% (inactive) and -14.1% (active),45.5% (inactive) and 2.6% (active),-16.6% (active) and -82.4% (active),7.02% (active) and -19.4% (active),-22.1% (active) and -59.7% (active),10.6% (inactive) and -24.8% (active),94.4% (inactive) and 2.43% (active),2.18% (active) and 1.1% (active),-1.02% (active) and 3.93% (active),10% (inactive) and -22.7% (active),-21.7% (active) and -30.1% (active)
c1ccc(N(c2ccccc2)c2ccccc2)cc1,99.8% (inactive),97% (inactive),–,102% (inactive),101% (inactive),113% (inactive),104% (inactive),94.5% (inactive),117% (inactive),99.8% (inactive),101% (inactive),86.8% (inactive),98.9% (inactive),103% (inactive),90.3% (inactive),117% (inactive),98% (inactive),95.4% (inactive),102% (inactive),106% (inactive)
CCN(CC)CCC(CNc1c2ccc([N+](=O)[O-])cc2nc2cc(OC)c(OC)cc12)c1ccccc1 (stereo not drawn),-29.4% (active) and -71.4% (active),3.73% (active) and -97.3% (active),-95.7% (active) and -97.6% (active),-42.9% (active) and -93.8% (active),-62.6% (active) and -97.1% (active),-81.8% (active) and -100% (active),-78.6% (active) and -100% (active),-62.2% (active) and -100% (active),-84.8% (active),-11.9% (active) and -77.5% (active),-23.6% (active) and -87.3% (active),-73.9% (active) and -99.4% (active),–,-58.9% (active) and -76.9% (active),8.78% (active) and -76.1% (active),-16.9% (active),1.82% (active) and -50.9% (active),–,–,–
O=[N+]([O-])c1ccc(Oc2ccccc2)cc1,123% (inactive) and 104% (inactive),113% (inactive) and 103% (inactive),–,97% (inactive) and 114% (inactive),81.9% (inactive) and 88.4% (inactive),109% (inactive) and 108% (inactive),107% (inactive) and 106% (inactive),95.3% (inactive) and 99.3% (inactive),108% (inactive),112% (inactive) and 117% (inactive),100% (inactive) and 122% (inactive),80.1% (inactive) and 87.6% (inactive),97.9% (inactive) and 103% (inactive),106% (inactive) and 105% (inactive),93.4% (inactive) and 126% (inactive),106% (inactive) and 96.9% (inactive),–,96.5% (inactive) and 92.6% (inactive),102% (inactive) and 105% (inactive),120% (inactive) and 116% (inactive)
Nc1ccc2[nH]c(-c3ccccc3)cc(=O)c2c1,73.7% (inactive),78.7% (inactive),82.4% (inactive),88.7% (inactive),74.1% (inactive),58.2% (inactive),77.6% (inactive),–,86.5% (inactive),78.8% (inactive),96.1% (inactive),89.9% (inactive),123% (inactive),102% (inactive),72.2% (inactive),84.2% (inactive),67.9% (inactive),63.8% (inactive),–,98.2% (inactive)
C1CCCCNCCC1,113% (inactive),95.1% (inactive),–,110% (inactive),101% (inactive),109% (inactive),103% (inactive),111% (inactive),109% (inactive),115% (inactive),99.8% (inactive),92.5% (inactive),125% (inactive),117% (inactive),90.2% (inactive),113% (inactive),–,110% (inactive),103% (inactive),108% (inactive)
CNC(=O)c1cc(Oc2ccc(NC(=O)Nc3ccc(Cl)c(C(F)(F)F)c3)cc2)ccn1,1.74% (active) and 5.49% (active),-3.38% (active) and 9.81% (active),-38.9% (active) and 21.8% (inactive),13.3% (inactive) and 20.6% (inactive),11.6% (inactive) and -9.74% (active),-73.1% (active) and -56.6% (active),-49.4% (active) and -25.5% (active),-14.6% (active) and -55.1% (active),-15.7% (active) and -26.7% (active),-42.9% (active),4.85% (active) and -2.85% (active),-28.5% (active) and -81.1% (active),-11.8% (active) and 25.8% (inactive),5.96% (active) and 0% (active),7.37% (active) and -32.6% (active),-73.7% (active) and -21.1% (active),12% (inactive) and 18.6% (inactive),-1.28% (active) and 25.8% (inactive),–,6.54% (active) and -7.24% (active)
Nc1n[nH]c(=S)n1-c1ccc(Cl)cc1,99.3% (inactive),101% (inactive),82% (inactive),99.4% (inactive),97.1% (inactive),105% (inactive),–,94.6% (inactive),–,99.9% (inactive),106% (inactive),89% (inactive),92.6% (inactive),103% (inactive),119% (inactive),–,96.7% (inactive),–,–,–
